Activity calls are given as the source filed them.
Columns and labels:
[1] = small molecules captured by biotinylated probe aFSTL3 – biochemical, small-molecule microarray, fluorescence 635/667, stem cell growth factor project, primary screen (AID 1064); conditions: higher = more signal;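 further: measures binding of the biotinylated anti-FSTL3 antibody to printed compounds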
[2] = binders from COS7 lysate, DM2A8 probe, primary screen, torsin A project, cell lysate, small-molecule microarray, fluorescence 635/667 (AID 1065); conditions: higher = more signal, COS7 lysate expressing mutant human TOR1A
[3] = small molecules captured by biotinylated probe aFGF2 – biochemical, small-molecule microarray, fluorescence 635/667, stem cell growth factor project, primary screen (AID 1067); conditions: higher = more signal;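 further: measures binding of biotinylated aFGF2 protein to printed compounds on slides; z-score merges feature fluorescence and signal-to-noise across triplicate slides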
[4] = small molecules captured by biotinylated probe aFGF10 – biochemical, small-molecule microarray, fluorescence 635/667, stem cell growth factor project, primary screen (AID 1071); conditions: higher = more signal;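 further: score merges 667 nm spot intensity and signal to noise from triplicate slides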
[5] = molecular target: Neurogenic locus notch homolog protein 2 (Homo sapiens) (UniProt Q04721); assay: small molecules binding Notch2 protein – biochemical, small-molecule microarray, 635 nm fluorescence, stem cell growth factors, primary screen (AID 1073); conditions: higher = more signal
Chain of Neurogenic locus notch homolog protein 2 (Homo sapiens) (Q04721 whole entry, looked up, canonical isoform): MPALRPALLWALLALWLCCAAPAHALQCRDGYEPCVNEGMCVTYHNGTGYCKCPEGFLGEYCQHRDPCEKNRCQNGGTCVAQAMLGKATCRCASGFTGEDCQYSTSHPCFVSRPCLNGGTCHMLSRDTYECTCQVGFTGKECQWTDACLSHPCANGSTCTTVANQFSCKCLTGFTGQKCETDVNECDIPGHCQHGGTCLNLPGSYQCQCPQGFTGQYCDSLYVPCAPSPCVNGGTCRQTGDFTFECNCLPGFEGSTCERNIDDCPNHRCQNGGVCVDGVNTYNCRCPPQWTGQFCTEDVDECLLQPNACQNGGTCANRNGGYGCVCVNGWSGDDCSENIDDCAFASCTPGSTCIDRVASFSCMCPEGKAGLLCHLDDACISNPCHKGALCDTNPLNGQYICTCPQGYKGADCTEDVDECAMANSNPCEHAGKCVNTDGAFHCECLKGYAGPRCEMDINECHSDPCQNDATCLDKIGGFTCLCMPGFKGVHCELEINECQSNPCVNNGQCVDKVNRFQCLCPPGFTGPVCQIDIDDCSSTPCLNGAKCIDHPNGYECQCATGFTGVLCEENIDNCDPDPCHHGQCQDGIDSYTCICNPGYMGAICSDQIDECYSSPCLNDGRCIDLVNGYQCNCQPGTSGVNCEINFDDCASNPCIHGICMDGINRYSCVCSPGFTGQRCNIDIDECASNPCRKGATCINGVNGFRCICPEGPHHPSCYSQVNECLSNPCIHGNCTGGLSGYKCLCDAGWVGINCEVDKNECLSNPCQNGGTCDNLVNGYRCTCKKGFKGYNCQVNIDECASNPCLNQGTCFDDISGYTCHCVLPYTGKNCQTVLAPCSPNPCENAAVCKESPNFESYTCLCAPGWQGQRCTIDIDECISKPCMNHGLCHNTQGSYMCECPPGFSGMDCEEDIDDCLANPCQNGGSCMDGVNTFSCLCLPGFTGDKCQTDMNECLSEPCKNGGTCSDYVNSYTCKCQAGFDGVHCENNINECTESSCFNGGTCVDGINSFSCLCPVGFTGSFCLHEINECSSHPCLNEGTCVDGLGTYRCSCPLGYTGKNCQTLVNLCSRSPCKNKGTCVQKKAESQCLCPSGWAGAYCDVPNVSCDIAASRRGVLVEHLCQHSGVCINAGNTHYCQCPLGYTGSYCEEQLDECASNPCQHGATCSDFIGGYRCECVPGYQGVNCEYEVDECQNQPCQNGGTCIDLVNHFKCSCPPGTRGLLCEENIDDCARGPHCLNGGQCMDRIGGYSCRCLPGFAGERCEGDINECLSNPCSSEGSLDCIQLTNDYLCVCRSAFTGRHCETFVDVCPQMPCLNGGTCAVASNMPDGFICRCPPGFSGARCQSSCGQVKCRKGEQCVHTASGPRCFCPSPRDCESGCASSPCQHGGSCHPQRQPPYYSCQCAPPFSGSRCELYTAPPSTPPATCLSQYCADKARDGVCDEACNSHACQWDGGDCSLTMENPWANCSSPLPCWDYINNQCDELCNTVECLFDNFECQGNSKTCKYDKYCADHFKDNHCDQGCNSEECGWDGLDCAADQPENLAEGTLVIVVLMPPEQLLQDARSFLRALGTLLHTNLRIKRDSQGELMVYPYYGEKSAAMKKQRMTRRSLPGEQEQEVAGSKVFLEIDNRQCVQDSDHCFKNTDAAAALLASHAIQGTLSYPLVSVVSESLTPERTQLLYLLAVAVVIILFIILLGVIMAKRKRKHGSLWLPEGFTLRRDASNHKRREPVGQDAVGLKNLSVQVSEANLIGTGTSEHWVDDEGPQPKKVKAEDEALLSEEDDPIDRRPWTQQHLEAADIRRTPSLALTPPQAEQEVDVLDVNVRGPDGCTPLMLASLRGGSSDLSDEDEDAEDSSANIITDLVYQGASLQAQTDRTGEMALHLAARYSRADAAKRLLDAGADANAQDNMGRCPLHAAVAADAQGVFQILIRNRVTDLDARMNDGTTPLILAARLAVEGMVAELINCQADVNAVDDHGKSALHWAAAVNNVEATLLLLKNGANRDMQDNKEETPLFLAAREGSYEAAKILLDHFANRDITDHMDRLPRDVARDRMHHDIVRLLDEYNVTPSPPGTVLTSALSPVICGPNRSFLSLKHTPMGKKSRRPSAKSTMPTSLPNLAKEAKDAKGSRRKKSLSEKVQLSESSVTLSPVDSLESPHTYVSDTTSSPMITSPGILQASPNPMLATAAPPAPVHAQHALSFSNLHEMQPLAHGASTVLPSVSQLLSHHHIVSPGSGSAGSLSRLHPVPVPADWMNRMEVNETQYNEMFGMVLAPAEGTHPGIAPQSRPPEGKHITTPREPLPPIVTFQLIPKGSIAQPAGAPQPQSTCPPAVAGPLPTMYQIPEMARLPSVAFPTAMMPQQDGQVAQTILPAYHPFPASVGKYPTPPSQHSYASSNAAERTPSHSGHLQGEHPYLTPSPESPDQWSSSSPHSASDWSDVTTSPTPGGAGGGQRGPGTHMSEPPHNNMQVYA

[6] = molecular target: Pro-neuregulin-1, membrane-bound isoform (Homo sapiens) (UniProt Q02297); assay: small molecules binding neuregulin-1 protein – biochemical, small-molecule microarray, fluorescence 635/667, psychiatric disease protein project, primary screen (AID 1075); conditions: NRG1 binding, 635 nm fluorescence, higher = more signal;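 further: score combines 667 nm spot fluorescence with signal to noise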
Chain of Pro-neuregulin-1, membrane-bound isoform (Homo sapiens) (Q02297 whole entry, looked up, the tested form may be a part, canonical isoform): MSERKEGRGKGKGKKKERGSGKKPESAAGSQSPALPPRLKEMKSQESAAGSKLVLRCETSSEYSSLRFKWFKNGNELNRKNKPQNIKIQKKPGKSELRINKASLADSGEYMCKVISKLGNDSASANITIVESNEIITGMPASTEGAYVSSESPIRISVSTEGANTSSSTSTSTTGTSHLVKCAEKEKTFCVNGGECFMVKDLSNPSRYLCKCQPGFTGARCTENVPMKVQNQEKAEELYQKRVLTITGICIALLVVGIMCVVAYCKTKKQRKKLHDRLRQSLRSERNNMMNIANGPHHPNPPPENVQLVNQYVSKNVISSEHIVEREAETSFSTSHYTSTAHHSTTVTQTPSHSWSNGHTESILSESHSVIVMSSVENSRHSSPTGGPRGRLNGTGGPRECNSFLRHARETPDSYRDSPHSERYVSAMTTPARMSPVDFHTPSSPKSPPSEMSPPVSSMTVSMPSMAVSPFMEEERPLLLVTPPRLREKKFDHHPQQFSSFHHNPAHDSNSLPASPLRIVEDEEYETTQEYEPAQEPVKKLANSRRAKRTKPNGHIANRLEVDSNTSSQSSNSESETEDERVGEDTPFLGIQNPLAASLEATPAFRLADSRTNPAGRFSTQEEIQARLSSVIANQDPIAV

[7] = tested on: Neuregulin-1 EGF-like domain; assay: small molecules binding NRG1 EGF domain – biochemical, small-molecule microarray, 635 nm fluorescence, primary screen (AID 1081); conditions: higher = more signal;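 further: binding of the protein to compounds printed on small-molecule microarray slides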
[8] = FRG1 expression reporter modulators in myotubes – cell-based, C2C12 myotubes, firefly/Renilla luciferase, luminescence, FRG1 inhibition for FSHD, primary screen (AID 1084); conditions: FRG1 promoter luciferase, higher = more signal, called active from +8 up or from −8 down
[9] = small molecules captured by biotinylated probe aFST – biochemical, small-molecule microarray, fluorescence 635/667, stem cell growth factor project, primary screen (AID 1086); conditions: higher = more signal;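 further: score merges 667 nm fluorescence with signal-to-noise of each printed compound spot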
[10] = binders of probe aHhip on microarray, primary screen, stem cell growth factor project, biochemical, small-molecule microarray, fluorescence 635/667 (AID 1087); conditions: higher = more signal;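 further: score merges spot fluorescence at 667nm with spot signal to noise ratio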

Structure (SMILES)	composite z-score [1]	composite z-score [2]	composite z-score [3]	composite z-score [4]	composite z-score [5]	composite z-score [6]	composite z-score [7]	z-score [8]	composite z-score [9]	composite z-score [10]
O=C1OCCC=C[C@H]2OC34C=CCN(Cc5ccccc5)C(=O)[C@H]3N(CCCCCO)C(=O)[C@@H]4C12 (stereo not given in full)	-0.557	1.4	-0.175	-0.436	-0.765	1.92	1.63	-0.781 (inactive)	0.0164	-0.35
CCCCC=C[C@@H](NC(=O)c1cccs1)c1ccccc1	0.144	0.583	0.121	0.308	1.1	0.736	0.858	-3.42 (inactive)	0.409	0.913
COc1ccc(CCNC(=O)[C@@]2(Sc3ccc(C)cc3)CC(=O)N(Cc3ccccc3Cl)[C@@H]2c2ccc(CO)cc2I)cc1	0.91	-0.548	-0.105	0.0404	-1.02	1.2	0.883	-2.03 (inactive)	-0.299	0.0695
CCOC(=O)C1=CCC(C(C)(C)C)N(S(=O)(=O)c2ccc(C)cc2)C1 (stereo not given)	-0.735	2.2	0.0954	1.23	1.49	0.673	1.19	-2.07 (inactive)	0.533	0.0139
C=C(CCCC)/C(=C/C[C@H](OC(C)=O)c1ccc(CO)o1)c1cnc2ccccc2c1	-0.472	0.773	-0.0749	1.14	1.1	0.963	1.26	0.13 (inactive)	0.13	0.0505
Cc1ccccc1C(O)C1C=CC2C(=O)N(C)C(=O)C2N1Nc1ccccc1 (stereo not given)	0.413	0.526	-0.0035	0.0865	1.22	2.05	1.14	0.772 (inactive)	0.842	-0.0994
CC1=C2[C@@H](CCc3ccccc3)OB(O)C[C@@H]2n2c(=O)n(-c3ccccc3)c(=O)n2C1	-0.388	-0.214	-0.132	0.203	0.889	0.537	1.04	-2.85 (inactive)	0.156	-0.34
O=C1OCCC/C=C\[C@H]2OC34C=CCN(Cn5nnc6ccccc65)C(=O)[C@H]3N(CCCCCO)C(=O)[C@@H]4C12 (stereo not given in full)	0.0227	-0.126	-0.145	-0.821	-0.919	0.865	0.443	0.406 (inactive)	-0.666	-0.206
[N-]=[N+]=NCc1ccccc1C[C@]1(C(=O)O)N=C(c2ccc(OCCCO)cc2)O[C@H]1c1ccccc1CN=[N+]=[N-]	-0.0279	0.169	-0.0474	0.396	0.591	1.53	1.16	-1.66 (inactive)	0.467	-0.239
C=CCNC(=O)[C@@H]1[C@H]2C(=O)O[C@H](c3ccccc3)[C@H](c3ccccc3)N2[C@H](c2ccc(OCCO)cc2)[C@@]12C(=O)Nc1ccccc12	0.511	0.0949	-0.116	0.405	0.117	1.51	1.23	-1.05 (inactive)	0.627	-0.513
COCCOC(=O)N1C(=O)[C@@]2(c3cc(C#CCNC(N)=O)ccc31)[C@H](c1ccc(O)cc1)N1[C@H](c3ccccc3)[C@H](c3ccccc3)OC(=O)[C@H]1[C@@H]2C(=O)NC[C@H](O)c1ccccc1	0.134	1.16	0.109	0.846	1.01	0.743	0.866	-0.463 (inactive)	1.55	0.127
O=C(O)[C@H]1C[C@H]2C(=O)NCC(=O)N2[C@H]1c1ccc(O)cc1	0.136	0.202	-0.0996	-0.224	-0.424	-0.235	1.4	3.81 (inactive)	0.025	-0.226
COc1ccc([Si](C)(C)[C@@H]2[C@@H](CC(=O)N(CCO)Cc3ccccc3)O[C@]3(C(=O)N(C)c4ccccc43)[C@H]2C)cc1	1.02	-0.135	-0.0336	0.628	0.525	0.872	1.11	-2.19 (inactive)	1.21	0.411
CCOc1cc(C(O)C2C=CC3C(=O)N(c4ccccc4)C(=O)C3N2Nc2ccc([N+](=O)[O-])cc2)ccc1O (stereo not given)	-0.549	0.23	0.0139	0.516	0.796	0.946	0.943	-0.374 (inactive)	0.311	-0.271
COc1ccc([Si](C)(C)[C@H]2[C@H](CCn3cc(CCO)nn3)O[C@@]3(C(=O)N(Cc4ccc(N5CCOC5=O)cc4)c4ccccc43)[C@@H]2C)cc1	0.102	1.38	-0.0158	0.44	0.14	1.51	1.07	-3.54 (inactive)	0.147	-0.236
